From PubChem BioAssay (Tox21)
Records with an inconclusive call do not appear. The source made the active and inactive calls. Unless noted, calls follow the shape of the dose curve; as a rule, active = well fitted curve in the direction sought with a large enough effect in the repeat runs; inconclusive = weak or mixed curves; inactive = no such curve, though single readings can be large; an effect the other way counts as inactive or inconclusive.

Key:
[1] = qHTS assay to identify aromatase inhibitors - cell viability counter screen (AID 743084);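 also: cells stimulated with testosterone during compound exposure; nearly all actives have a fitted effect of over 55% in size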
[2] = qHTS assay to identify small molecule that activate the aryl hydrocarbon receptor (AhR) signaling pathway - cell viability counter screen (AID 743086);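 also: HepG2 liver cells carrying the AhR DRE luciferase reporter; series mostly up to about 70 µM; nearly all actives have a fitted effect of over 45% in size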
Procedure, shortened: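 HepG2-AhR-luc (HG2L7.5c1) cells, 4000/well, treated 24 h at 37 C with compound; viability measured as CellTiter-Fluor fluorescence after 30 min in the same wells as the luciferase read.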

[3] = target: Peroxisome proliferator-activated receptor gamma (Homo sapiens) (UniProt P37231); assay: qHTS assay to identify small molecule agonists of the peroxisome proliferator-activated receptor gamma (PPARg) signaling pathway (AID 743094; active = well fitted activation curve with a large enough effect in the signal ratio in the repeat runs, not every such curve was filed as active; the % refers to the signal ratio)
Procedure, shortened: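 Reporter activation was scored by fluorescence of cleaved LiveBLAzer B/G substrate (1 h, room temperature) in PPARg-bla HEK293H cells previously treated 17 h at 37C with DMSO-dissolved compounds.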

[4] = qHTS assay for small molecule agonists of the antioxidant response element (ARE) signaling pathway - cell viability counter screen (AID 743203; calls by dose curve; also: nearly all actives have a fitted effect of over 55% in size)
Procedure, shortened: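 Viability counter screen: stably transfected ARE-bla HepG2 line, 16 hrs compound exposure at 37C/5% CO2, ATP-based CellTiter-Glo luminescence measured in the reporter wells.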

[5] = qHTS assay for small molecule activators of the heat shock response signaling pathway - cell viability counter screen (AID 743209); also: nearly all actives have a fitted effect of over 50% in size
Procedure, shortened: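 Viability of HSE-bla HeLa cells is measured with CellTiter-Glo in the wells already used for the reporter read. Compound exposure lasts 5 h at 37 C, and luminescence is read after 30 min at room temperature.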

[6] = qHTS assay for small molecule activators of the heat shock response signaling pathway (AID 743210; active = well fitted activation curve with a large enough effect in the signal ratio in the repeat runs, with a control signal flat, not every such curve was filed as active; the % refers to the signal ratio;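 also: HeLa cells with beta-lactamase reporter driven by heat shock elements; series mostly up to about 63 µM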)
Procedure, shortened: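 Following overnight attachment, HSE-bla HeLa cells received test compounds for 5 h at 37 C; beta-lactamase activity was then detected via FRET substrate fluorescence.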

[7] = target: Peroxisome proliferator-activated receptor delta (Homo sapiens) (UniProt Q03181); assay: qHTS assay to identify small molecule agonists of the peroxisome proliferator-activated receptor delta (PPARd) signaling pathway (AID 743212; calls by dose curve)
Procedure, shortened: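 Tox21 library screened in GeneBLAzer PPARd UAS-bla HEK293H cells. After compound treatment at 37 C, a FRET-based beta-lactamase substrate was applied for 2 h and fluorescence recorded.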

[8] = qHTS assay to identify small molecule antagonists of the peroxisome proliferator-activated receptor delta (PPARd) signaling pathway - cell viability counter screen (AID 743213); also: nearly all actives have a fitted effect of over 50% in size
Procedure, shortened: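 Cytotoxicity counter screen: CellTiter-Glo luminescence read 30 min after addition, in the same wells as the reporter assay. There, PPARd UAS-bla HEK293H cells (3000/well) were treated 17 h at 37 C with compound and 300 nM L165041.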

[9] = qHTS assay to identify small molecule agonists of the farnesoid-X-receptor (FXR) signaling pathway - cell viability counter screen (AID 743218); also: nearly all actives have a fitted effect of over 45% in size
Procedure, shortened: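 Viability of FXR-bla HEK 293T cells is measured by ATP-based CellTiter-Glo luminescence following 16 h compound treatment at 37 C and a prior 2 h room-temperature beta-lactamase substrate step.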

[10] = target: Bile acid receptor (Homo sapiens) (UniProt Q96RI1); assay: qHTS assay to identify small molecule agonists of the farnesoid-X-receptor (FXR) signaling pathway (AID 743220; active = well fitted activation curve with a large enough effect in the signal ratio in the repeat runs, not every such curve was filed as active; the % refers to the signal ratio)
Procedure, shortened: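 FXR-UAS-bla HEK 293T cells carrying a UAS-driven beta-lactamase reporter were plated for 5 h at 37C/5% CO2, then exposed to DMSO-dissolved Tox21 10K compounds for 16 h at 37C. A LiveBLAzer B/G FRET substrate was loaded for 2 h at room temperature before fluorescence reading.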

[11] = qHTS assay to identify small molecule antagonists of the farnesoid-X-receptor (FXR) signaling pathway - cell viability counter screen (AID 743221; active = well fitted cell-killing curve with a large enough effect in the repeat runs, not every such curve was filed as active; also: nearly all actives have a fitted effect of over 50% in size)
Procedure, shortened: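 Here viability was scored by luminescence after CellTiter-Glo addition to wells already read for beta-lactamase. Prior treatment: compound plus CDCA (50 uM final), 16 h, 37 C, HEK 293T FXR-bla cells.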

[12] = target: Vitamin D3 receptor (Homo sapiens) (UniProt P11473); assay: qHTS assay to identify small molecule agonists of the vitamin D receptor (VDR) signaling pathway (AID 743222; calls by dose curve)
Procedure, shortened: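 Fluorescence from cleaved LiveBLAzer B/G FRET substrate served as readout. VDR-bla cells had been treated 16 h at 37C with test compounds in DMSO, following a 4 h settling period, and substrate was loaded for 2 h at RT.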

[13] = target: Vitamin D3 receptor (Homo sapiens) (UniProt P11473); assay: qHTS assay to identify small molecule antagonists of the vitamin D receptor (VDR) signaling pathway (AID 743223; active = well fitted inhibition curve with a large enough effect in the signal ratio in the repeat runs, not every such curve was filed as active; the % refers to the signal ratio)
Procedure, shortened: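 Inhibition of agonist-driven VDR signalling is scored in VDR-bla cells: 3 nM final 1alpha,25-dihydroxyvitamin D3 plus compound, 16 h at 37C, then beta-lactamase detection by FRET substrate fluorescence after 2 h.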

[14] = target: Peroxisome proliferator-activated receptor gamma (Homo sapiens) (UniProt P37231); assay: qHTS assay to identify small molecule antagonists of the peroxisome proliferator-activated receptor gamma (PPARg) signaling pathway (AID 743191; calls by dose curve; also: series mostly up to about 63 µM; nearly all actives have a fitted effect of over 30% in size)
Procedure, shortened: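 GeneBLAzer PPARg UAS-bla HEK293H cells, 5 h post-plating, exposed to compounds 17 h at 37C. LiveBLAzer B/G FRET substrate added for 1 h at room temperature; beta-lactamase reporter read by fluorescence intensity.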

[15] = qHTS assay to identify small molecule antagonists of the peroxisome proliferator-activated receptor gamma (PPARg) signaling pathway - cell viability counter screen (AID 743194); also: nearly all actives have a fitted effect of over 55% in size
Procedure, shortened: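 Cytotoxicity counter screen in PPARg-bla HEK293H cells, same wells as reporter assay. Compounds plus 50 nM rosiglitazone (final) for 17 h at 37 C, then viability read by CellTiter-Glo luminescence.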

[16] = qHTS assay for small molecule agonists of the antioxidant response element (ARE) signaling pathway (AID 743202; active = well fitted activation curve with a large enough effect in the signal ratio in the repeat runs, not every such curve was filed as active; the % refers to the signal ratio)
Procedure, shortened: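 HepG2 ARE-bla cells; 16 h treatment at 37 C; FRET-based beta-lactamase fluorescence read after 2 h substrate incubation at room temperature.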

[17] = qHTS assay to identify small molecule agonists of the peroxisome proliferator-activated receptor delta (PPARd) signaling pathway - cell viability counter screen (AID 743211); also: nearly all actives have a fitted effect of over 55% in size
Procedure, shortened: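 In the same wells used for beta-lactamase reporter measurement, cytotoxicity is scored by CellTiter-Glo. HEK293H PPARd-bla cells receive compound for 17 h at 37C following a 5 h settling period.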

[18] = target: Peroxisome proliferator-activated receptor delta (Homo sapiens) (UniProt Q03181); assay: qHTS assay to identify small molecule antagonists of the peroxisome proliferator-activated receptor delta (PPARd) signaling pathway (AID 743215; active = well fitted inhibition curve with a large enough effect in the signal ratio in the repeat runs, not every such curve was filed as active; the % refers to the signal ratio;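 also: cells stimulated with agonist L165041 at 300 nM final during compound exposure; series mostly up to about 62 µM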)
Procedure, shortened: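 Plated HEK293H PPARd-bla cells rested 5 h at 37 C and 5% CO2. Compound, then agonist L165041 at 300 nM final, was added; 17 h at 37 C followed. Substrate loading, 2 h room temperature, fluorescence measured.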

[19] = target: Bile acid receptor (Homo sapiens) (UniProt Q96RI1); assay: qHTS assay to identify small molecule antagonists of the farnesoid-X-receptor (FXR) signaling pathway (AID 743217; active = well fitted inhibition curve with a large enough effect in the signal ratio in the repeat runs, not every such curve was filed as active; the % refers to the signal ratio)
Procedure, shortened: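 Screen of the Tox21 10K library in quantitative HTS format using FXR-UAS-bla HEK 293T reporter cells. Agonist chenodeoxycholic acid, 50 uM final, added with compounds; 16 h incubation at 37 °C; beta-lactamase FRET fluorescence measured.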

Measured: Potency

Chain of Peroxisome proliferator-activated receptor gamma (Homo sapiens) (P37231 whole entry, looked up): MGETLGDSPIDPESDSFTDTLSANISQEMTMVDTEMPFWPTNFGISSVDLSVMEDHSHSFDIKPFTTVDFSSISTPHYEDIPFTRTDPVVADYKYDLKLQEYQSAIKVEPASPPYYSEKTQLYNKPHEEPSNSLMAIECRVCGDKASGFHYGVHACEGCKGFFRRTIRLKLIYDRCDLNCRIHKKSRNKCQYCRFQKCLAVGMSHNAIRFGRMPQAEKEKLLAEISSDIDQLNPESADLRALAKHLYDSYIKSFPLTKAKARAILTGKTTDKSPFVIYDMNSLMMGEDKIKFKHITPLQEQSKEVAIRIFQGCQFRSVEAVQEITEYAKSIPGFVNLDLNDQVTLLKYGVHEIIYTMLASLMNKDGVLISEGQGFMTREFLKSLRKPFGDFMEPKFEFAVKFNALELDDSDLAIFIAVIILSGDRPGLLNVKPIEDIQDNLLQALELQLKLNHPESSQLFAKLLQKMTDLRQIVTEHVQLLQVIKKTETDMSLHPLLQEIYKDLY
Chain of Vitamin D3 receptor (Homo sapiens) (P11473 whole entry, looked up): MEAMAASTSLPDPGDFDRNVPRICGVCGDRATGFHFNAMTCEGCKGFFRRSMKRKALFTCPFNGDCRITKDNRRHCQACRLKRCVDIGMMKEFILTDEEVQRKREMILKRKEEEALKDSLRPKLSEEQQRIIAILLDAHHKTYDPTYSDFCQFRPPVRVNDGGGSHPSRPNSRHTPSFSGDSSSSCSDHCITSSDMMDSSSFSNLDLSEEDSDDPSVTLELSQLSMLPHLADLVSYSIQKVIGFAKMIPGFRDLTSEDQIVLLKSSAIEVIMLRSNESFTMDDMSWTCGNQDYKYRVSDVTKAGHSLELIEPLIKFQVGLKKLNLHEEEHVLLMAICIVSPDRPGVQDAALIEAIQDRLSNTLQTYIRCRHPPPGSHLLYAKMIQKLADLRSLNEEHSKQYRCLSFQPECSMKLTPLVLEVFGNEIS
Chain of Bile acid receptor (Homo sapiens) (Q96RI1 whole entry, looked up): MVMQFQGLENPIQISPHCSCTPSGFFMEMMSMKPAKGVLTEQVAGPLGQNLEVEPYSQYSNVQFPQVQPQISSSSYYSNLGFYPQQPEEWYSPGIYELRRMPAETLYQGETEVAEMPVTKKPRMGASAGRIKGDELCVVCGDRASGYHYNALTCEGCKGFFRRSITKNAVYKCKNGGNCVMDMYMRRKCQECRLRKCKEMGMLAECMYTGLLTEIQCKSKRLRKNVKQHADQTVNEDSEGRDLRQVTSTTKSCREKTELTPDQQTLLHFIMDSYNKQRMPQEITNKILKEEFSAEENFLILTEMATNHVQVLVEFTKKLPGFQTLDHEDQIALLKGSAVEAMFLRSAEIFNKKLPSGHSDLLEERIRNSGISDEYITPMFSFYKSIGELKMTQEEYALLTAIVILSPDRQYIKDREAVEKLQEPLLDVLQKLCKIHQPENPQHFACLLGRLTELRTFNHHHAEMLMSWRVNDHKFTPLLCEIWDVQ
Chain of Peroxisome proliferator-activated receptor delta (Homo sapiens) (Q03181 whole entry, looked up): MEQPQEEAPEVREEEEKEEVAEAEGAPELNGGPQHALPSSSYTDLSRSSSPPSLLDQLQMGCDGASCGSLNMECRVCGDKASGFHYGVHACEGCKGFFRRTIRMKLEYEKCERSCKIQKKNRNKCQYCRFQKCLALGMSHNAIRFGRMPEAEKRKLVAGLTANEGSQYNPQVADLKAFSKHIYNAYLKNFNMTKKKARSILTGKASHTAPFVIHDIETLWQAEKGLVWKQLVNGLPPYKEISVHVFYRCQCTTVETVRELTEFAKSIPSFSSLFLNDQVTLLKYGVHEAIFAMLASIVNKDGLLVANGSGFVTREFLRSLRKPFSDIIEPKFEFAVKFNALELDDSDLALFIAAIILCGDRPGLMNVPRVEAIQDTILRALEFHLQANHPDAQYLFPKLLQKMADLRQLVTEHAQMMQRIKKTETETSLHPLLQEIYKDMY

O=C(c1ccccc1O)c1ccccc1O
not listed: [14] | [15] | [16] | [17] | [18] | [19]
inactive: all other assays above

O=S(=O)(O)c1cccc2c(S(=O)(=O)O)cccc12
not listed: [2] | [6] | [7] | [10] | [18] | [19]
inactive: all other assays above

O=C(O)Cc1csc(-c2ccc(Cl)cc2)n1
not listed: [3] | [9] | [10] | [14] | [18] | [19]
inactive: all other assays above

CC(=O)c1cnccn1
not listed: [5] | [14]
inactive: all other assays above

C=CCOCC(O)CO (stereo unspecified)
not listed: [2] | [7] | [8] | [10] | [13] | [14] | [18]
inactive: all other assays above

CC(C)(N)C#N
not listed: [5] | [7] | [10] | [12] | [13] | [14] | [17] | [19]
inactive: all other assays above

CCCn1cc[n+](C)c1C
not listed: [3] | [5] | [7] | [10] | [14] | [15] | [16] | [19]
inactive: all other assays above

Nc1ccccn1
not listed: [3] | [7] | [10] | [14] | [16] | [18] | [19]
inactive: all other assays above

CCOCC(C)O (stereo unspecified)
not listed: [2] | [7] | [8] | [13]
inactive: all other assays above

COc1ccccc1OCC1CNC(=O)O1 (stereo unspecified)
not listed: [2] | [5] | [10] | [14] | [19]
inactive: all other assays above

CC(C)[C@H]1CC[C@@H](C)CC1=O
inactive: [1] | [2] | [3] | [16] | [4] | [5] | [17] | [8] | [9] | [11]

CN1CCN(c2cc3c(nn2)Oc2ccccc2N3C)CC1
not listed: [5] | [6] | [10] | [14] | [19]
inactive: all other assays above

CC(C)C[C@@H](N)C(=O)O
not listed: [9] | [14] | [15]
inactive: all other assays above

CO[C@@]1(NC(=O)C(C(=O)O)c2ccc(O)cc2)C(=O)N2C(C(=O)O)=C(CSc3nnnn3C)CO[C@@H]21 (stereo partly specified)
not listed: [7] | [9] | [10] | [14] | [17] | [19]
inactive: all other assays above

CCOc1ccc2nc(S(N)(=O)=O)sc2c1
not listed: [6] | [7] | [10] | [14] | [16] | [19]
inactive: all other assays above

CC(COc1ccccc1)NN (stereo unspecified)
not listed: [6] | [8] | [10] | [14] | [19]
inactive: all other assays above

O=C(O)c1cn(C2CC2)c2cc(N3CCNCC3)c(F)cc2c1=O
not listed: [4] | [12] | [13] | [14] | [16] | [19]
inactive: all other assays above

C=CCCCCCCCCC(=O)OCC
not listed: [6] | [8] | [10] | [13] | [14] | [16] | [19]
inactive: all other assays above
